The campaign covered roughly 320,000 compounds. About 2,100 (0.66%) were called active. Another 53% or so got no clear call; they are omitted. Calls follow the shape of the dose curve; as a rule, active = well fitted inhibition curve with a large enough effect in the signal ratio, with a control signal flat (not every such curve was filed as active); inconclusive = small, poorly fitted or top-dose-only effect, or effect the other way, or a change in a side signal; inactive = flat fitted curve, though single readings scatter; the % refers to the signal ratio. The sample as a whole holds a higher share of actives than the screen did.
Potency is read from the fitted curve at half-maximal effect.

The test can be described thus: qHTS Assay for Lipid Storage Modulators in Drosophila S3 Cells.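 As to cell number change: cells counted by Cell Tracker Red CMTPX staining in the red channel.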 As to lipid storage change, negative = inhibition: % is scaled to controls: 0 for no effect and ±100 for the full control effect. Conditions: BODIPY lipid droplet fluorescence, 18-24 h, cells fed with added oleic acid; cell number change: measured here: cell count max response; series mostly up to 46.1 µM; lipid storage change, negative = inhibition: at the top concentration. The essentials:
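Drosophila S3 cells loaded with oleic acid (400 uM, as added) and compounds at several concentrations; lipid droplets imaged by 488-nm laser-scanning cytometry, 500–530 nm intensity and object ratio to cell channel. Percent activity normalized to 20 uM Triacsin C.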
For orientation: Quantitative high-throughput screening tests each substance at several concentrations.
Consider `Cc1ccc(-c2nnn(CCC(=O)N3CCCCC3C)n2)cc1` (stereo not given), for which the outcome was inactive and the cell number change is 10.5%.

Consider `Cc1ccc(NC(=O)CSc2ccccc2NC(=O)c2cccc(Cl)c2)cc1Cl`, for which the outcome was inactive and the cell number change turned out to be -1.09%.

Consider `O=C(Nc1ccccc1F)Nc1ccc([N+](=O)[O-])cc1Cl`, for which the “lipid storage change, negative = inhibition” value is -3.39% (inactive) and the cell number change is 6.06%.

For `O=C(COc1ccccc1)N1CCNC1=O`, the Potency is 11.6 µM (active) and the cell number change turned out to be -10.9%.

For `CCOc1ccc(/C=N/NC2=NCCCCC2)cc1`, the “lipid storage change, negative = inhibition” value was 3.04% (inactive) and the cell number change was determined as 8.72%.

Regarding `CCCCn1c(N)c(N(CC)C(=O)c2ccccc2C(F)(F)F)c(=O)[nH]c1=O`, the call was inactive and the cell number change is -2.38%.

With `CCCNC(=O)Cn1cnc2sc(C(=O)N3CCCC(C(=O)OCC)C3)c(C)c2c1=O` (stereo not given), the call was inactive and the cell number change worked out at -16.1%.

Take `O=C(Cn1nnc(-c2cccs2)n1)NCc1ccco1`: the “lipid storage change, negative = inhibition” value is 6.95% (inactive) and the cell number change amounted to 14.3%.

Consider `Cc1ccc(N2CC(NC(=O)C(=O)c3c[nH]c4ccccc34)CC2=O)cc1C` (stereo not given), for which the “lipid storage change, negative = inhibition” value is 1.15% (inactive) and the cell number change is 20.5%.

Turning to `O=C(O)C1CCCCC1C(=O)NCCc1cccc(Cl)c1` (stereo not given), the “lipid storage change, negative = inhibition” value is -11.6% (inactive) and the cell number change was -1.17%.

Regarding `N=c1c(C(=O)NCC2CCCO2)cc2c(=O)n3ccccc3nc2n1C1CCCCC1` (stereo not given), the molecule was called inactive and the cell number change was -7.39%.

Regarding `O=c1[nH]c(C2CCCN(S(=O)(=O)c3cccc(F)c3)C2)nc2c1nnn2Cc1ccccc1` (stereo not given), the molecule was classed as inactive and the cell number change was found to be 10.8%.

`CCOC(=O)c1sc2nc3n(c(=O)c2c1C)CCCCC3`: the “lipid storage change, negative = inhibition” value is 14.1% (inactive) and the cell number change is -6.59%.

For `Cc1cc(C)c(S(=O)(=O)N2CCN(C(=O)c3c(C)noc3C)CC2)c(C)c1`, the “lipid storage change, negative = inhibition” value was 23.1% (inactive) and the cell number change worked out at -0.389%.

`Cc1ccc(C2=NC3(CCCC3)NC2=S)cc1`: the cell number change is 8.14% and the lipid storage change, negative = inhibition is 6.56% [at 9.22 µM] (inactive).

With `O=C(CSc1ccc2nnc(-c3cccnc3)n2n1)Nc1ccccc1`, the Potency is 0.411 µM (active) and the cell number change was 8.38%.

For `CCC(C)NC(=O)C1c2ccccc2C(=O)N1Cc1cc(OC)ccc1OC` (stereo not given), the “lipid storage change, negative = inhibition” value is 6.59% (inactive) and the cell number change amounted to 8.31%.

As for `O=c1[nH]c(/C=C/c2cccc3ccccc23)nc2ccccc12`, the “lipid storage change, negative = inhibition” value was -10.1% (inactive) and the cell number change is 1.01%.

With `O=C(CSCc1ccc(F)cc1)Nc1ccc(F)cc1`, the “lipid storage change, negative = inhibition” value is 0.0604% (inactive) and the cell number change was 14.6%.

Take `CCOc1ccc(-c2ccc(NS(=O)(=O)c3cc([N+](=O)[O-])c(C)c([N+](=O)[O-])c3)cc2)nn1`: the Potency is 23.1 µM (active) and the cell number change was -5.38%.

Regarding `COCCNC(=O)CN(Cc1ccc(Cl)cc1)S(C)(=O)=O`, the Potency is 23.1 µM (active) and the cell number change was -6.66%.

`NNC(=O)CC(=O)NC1(Cc2ccc(O)cc2)CCCCC1`: the “lipid storage change, negative = inhibition” value is 21.8% (inactive) and the cell number change came to 4.44%.

For the molecule `CCCCn1c(=O)[nH]c(=O)c2c1nc(-c1ccc(-c3ccccc3)cc1)n2C`, the Potency is 3.66 µM (active) and the cell number change was found to be -2.7%.

As to `CC(=O)NCCc1nc2ccccc2n1Cc1ccccc1`, the “lipid storage change, negative = inhibition” value was -4.21% (inactive) and the cell number change is 18.1%.

As for `COc1ccc(Cl)cc1NC(=S)NC(=O)c1ccco1`, the result was inactive and the cell number change stood at 1.24%.

The values above are taken from PubChem BioAssay AID2685 (National Center for Advancing Translational Sciences (NCATS), 2010).
